Source: PubChem BioAssay AID1347434 (National Center for Advancing Translational Sciences (NCATS), 2020)
In all, about 1,200 compounds went through this assay and about 30 (2%) were called active. About 23% were inconclusive and are not listed. Calls follow the shape of the dose curve; as a rule, active = well fitted inhibition curve with a large enough effect; inconclusive = small, poorly fitted or top-dose-only effect; inactive = flat fitted curve, though single readings scatter. What follows is part of a selection rich in actives, with near analogues and random picks from the rest.

What follows are molecules tested against Single-stranded DNA cytosine deaminase (Homo sapiens) (UniProt Q9GZX7) (assay: Confirmatory qHTS assay for inhibitors of Activation Induced Cytidine Deaminase (AID): AID signals). Settings: recombinant AID, FRET deamination/UDG coupled fluorescence, 4 h; series mostly up to 115 µM.
Procedure, shortened: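 Read 1 (AID) was measured at 540 ex/590 em after a 30 min NaOH step. The reaction was AID (1 uM, 4/3x stock) with UDG, compound at final 7.32 nM - 114 uM for 10 min, then DJC20/DJC23 substrate for 4 hr at room temperature. A UDG read at 560/665 serves as counterscreen.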
Potency is read from the fitted curve at half-maximal effect.

Single-stranded DNA cytosine deaminase (Homo sapiens), sequence (Q9GZX7 whole entry, looked up): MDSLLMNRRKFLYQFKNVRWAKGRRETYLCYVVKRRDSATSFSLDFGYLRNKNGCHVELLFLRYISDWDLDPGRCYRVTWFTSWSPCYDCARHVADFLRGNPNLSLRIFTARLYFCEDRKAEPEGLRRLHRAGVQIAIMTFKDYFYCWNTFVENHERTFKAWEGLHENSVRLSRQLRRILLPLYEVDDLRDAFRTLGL

Potency, active:
Cc1cc2c(C(C)C)c(O)c(O)c(C=O)c2c(O)c1-c1c(C)cc2c(C(C)C)c(O)c(O)c(C=O)c2c1O 31.6 µM
Cc1ccc(C(=O)Nc2ccc(S(=O)(=O)O)c3cc(S(=O)(=O)O)cc(S(=O)(=O)O)c23)cc1NC(=O)c1cccc(NC(=O)Nc2cccc(C(=O)Nc3cc(C(=O)Nc4ccc(S(=O)(=O)O)c5cc(S(=O)(=O)O)cc(S(=O)(=O)O)c45)ccc3C)c2)c1 1.12 µM
COc1ccc(-c2coc3c2c(C)cc2oc(=O)c(CC(=O)O)c(C)c23)cc1 50.1 µM
OCC1O[C@H]([S-])[C@H](O)[C@@H](O)[C@@H]1O.[Au+] (stereo partly specified) 12.6 µM
CC(C)(C)c1ccc(S(=O)(=O)c2cnc(SCC(=O)Nc3ccc(F)c(Cl)c3)[nH]c2=O)cc1 35.5 µM
Cc1ccc(-c2nc(NC(=O)CSc3cc(C)c4ccccc4n3)ns2)cc1 28.2 µM

Potency, inactive:
Cc1cccc(N2CCN(C(=O)C(C)n3nc(C)n4c(cc5occc54)c3=O)CC2)c1C (stereo unspecified)
CCc1ccc(S(=O)(=O)c2cnc3ccc(OC)cc3c2N2CCCC(C)C2)cc1 (stereo unspecified)
CC1CCCN(C(=O)c2ccc(CSc3nc4ccncc4n3Cc3ccccc3)cc2)C1 (stereo unspecified)
CCC(=O)Oc1c(Sc2ccc(Cl)cc2)c(C)nn1-c1ccccc1
CCN(C(=O)CSc1nc(-c2ccccc2)no1)c1cccc(C)c1
COc1ccc(-c2nc(CSCC(=O)N3CCN(c4cccc(C)c4C)CC3)c(C)o2)cc1OC
COc1cccc(-n2c(-c3cccc(F)c3)nc3c(cnn3-c3ccc(C)cc3)c2=O)c1
FC(F)(F)c1cccc(N2CCN(Cc3nnc(-c4ccc5c(c4)OCO5)o3)CC2)c1
Cc1cccc(-c2nc(CCNC(=O)COc3ccccc3)cs2)c1
CCCCn1c(CNC(=O)C23CC4CC(CC(C4)C2)C3)nnc1SCC(=O)Nc1ccc(C)cc1
Cc1cccc(-n2cnc3cc(C(=O)NCc4ccccc4Cl)ccc32)c1
COc1ccc(CCNC(=O)c2c[nH]n3c(=O)c(Cc4ccccc4Cl)c(C)nc23)cc1OC
CCN(CC)C(=O)CSc1nc(-c2ccccc2F)nc2c1Cc1c(CO)cnc(C)c1O2
Cc1nc2nc(SCC(=O)N(C)Cc3ccccc3)nn2c(C)c1Cc1ccccc1Cl
CCCN(CCC)CCCNC(=O)c1cc2c(-c3ccc(Cl)cc3)nn(C)c2s1
Cc1ccc(Cn2cc(S(=O)(=O)c3ccc(C)cc3)c(=O)c3cc(F)c(N4CCCC4)cc32)cc1
COc1cccc(CNC(=O)c2oc3c(c2C)-c2nn(Cc4cccc(Cl)c4)cc2CC3)c1OC
Cc1ccccc1CSc1nc2nc(C)c(Cc3ccccc3)c(C)n2n1
CCn1nc(C)c2c(-c3ccccc3)cc(=O)n(C(C)C(=O)NCc3ccccc3OC)c21 (stereo unspecified)
Cc1ccccc1C(=O)Nc1sc2c(c1C(=O)O)CCC(C(C)(C)C)C2 (stereo unspecified)
Cc1cccc(N2CCN(C(=O)Cn3ncc4c3-c3cc(C)ccc3OC4)CC2C)c1 (stereo unspecified)
Cc1ccc(C2CCN(C(=O)c3cnn(-c4cccc(Cl)c4)c3C3CCN(C(=O)OC(C)(C)C)CC3)C2)cc1 (stereo unspecified)
COc1ccccc1C(=O)Oc1c(Sc2ccccc2)c(C)nn1-c1ccccc1
COc1ccc(C(C)=O)cc1CSc1nc(NCCc2ccccc2)c2ccccc2n1
COc1ccc(-c2nc3c(c(SCC(=O)Nc4ccc(C(=O)O)cc4)n2)Cc2ccccc2O3)cc1
COc1ccc(CN(Cc2ccco2)C(=O)COc2ccc(Cl)cc2C)cc1
CCOC(=O)C1CCN(c2nc3c(S(=O)(=O)c4ccccc4)nnn3c3ccsc23)CC1
Cc1ccccc1Nc1c(-c2ccc(N3CCOCC3)cc2)nc2ccccn12
CCOc1ccc(NC(=O)CN(C)S(=O)(=O)c2ccc3c(c2)c(=O)n(C)c(=O)n3C)cc1
Cc1ccc(-c2sc(C(=O)Nc3ccc(Br)cc3)cc2CC(=O)O)cc1
COc1ccc(CNCCC(c2ccccc2)c2ccc3c(c2)OCO3)cc1 (stereo unspecified)
COc1ccc(Nc2ncc(C(=O)Nc3cccc(OC)c3)c3ccccc23)cc1
CCOc1ccc(CNCc2c(C(=O)O)n(Cc3ccccc3F)c3cc(OC)ccc23)cc1
O=C(CSC1=Nc2ccccc2N=C(c2ccc(F)cc2)C1)Nc1cccc(C(F)(F)F)c1
CCOC(=O)C1=C(CN2CCN(c3ccccc3F)CC2)NC(=O)NC1c1ccc(Cl)cc1 (stereo unspecified)
Cc1cccc(NC(=O)CCn2nc(-c3ccccc3)c3ccccc3c2=O)c1
CCCCSCCCNC(=O)c1cn(CC)c2ccc(S(=O)(=O)N(C)C3CCCCC3)cc2c1=O
CCOc1ccc(-c2nn(-c3ccccc3)cc2C2NC(=O)NC(C)=C2C(=O)OC(C)C)cc1 (stereo unspecified)
CCc1ccc(CN(Cc2ccco2)c2cnc(S(C)(=O)=O)nc2C(=O)Nc2ccc(C)c(Cl)c2)cc1
CCCCN(CC)CCCNC(=O)c1cn(CC)c2ccc(S(=O)(=O)N3CCc4ccccc4C3)cc2c1=O
